Data: PubChem BioAssay AID602143 (Vanderbilt Specialized Chemistry Center, 2011)
Unmarked numbers belong to inactive results. The source made the active and inactive calls. No stated cut-off is given here; in the data, active means remaining activity below about 50%; inactive means the rest.

Target: Phospholipase D2 (Homo sapiens) (UniProt O14939)
Assay: cellular phospholipase D2 activity inhibition – cell-based, HEK293, single concentration (AID 602143);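 further: tested at 200 nM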
Settings: HEK293 cellular PLD2 activity, percent of control; active compounds read low

Sequence of Phospholipase D2 (Homo sapiens) (O14939 whole entry, looked up): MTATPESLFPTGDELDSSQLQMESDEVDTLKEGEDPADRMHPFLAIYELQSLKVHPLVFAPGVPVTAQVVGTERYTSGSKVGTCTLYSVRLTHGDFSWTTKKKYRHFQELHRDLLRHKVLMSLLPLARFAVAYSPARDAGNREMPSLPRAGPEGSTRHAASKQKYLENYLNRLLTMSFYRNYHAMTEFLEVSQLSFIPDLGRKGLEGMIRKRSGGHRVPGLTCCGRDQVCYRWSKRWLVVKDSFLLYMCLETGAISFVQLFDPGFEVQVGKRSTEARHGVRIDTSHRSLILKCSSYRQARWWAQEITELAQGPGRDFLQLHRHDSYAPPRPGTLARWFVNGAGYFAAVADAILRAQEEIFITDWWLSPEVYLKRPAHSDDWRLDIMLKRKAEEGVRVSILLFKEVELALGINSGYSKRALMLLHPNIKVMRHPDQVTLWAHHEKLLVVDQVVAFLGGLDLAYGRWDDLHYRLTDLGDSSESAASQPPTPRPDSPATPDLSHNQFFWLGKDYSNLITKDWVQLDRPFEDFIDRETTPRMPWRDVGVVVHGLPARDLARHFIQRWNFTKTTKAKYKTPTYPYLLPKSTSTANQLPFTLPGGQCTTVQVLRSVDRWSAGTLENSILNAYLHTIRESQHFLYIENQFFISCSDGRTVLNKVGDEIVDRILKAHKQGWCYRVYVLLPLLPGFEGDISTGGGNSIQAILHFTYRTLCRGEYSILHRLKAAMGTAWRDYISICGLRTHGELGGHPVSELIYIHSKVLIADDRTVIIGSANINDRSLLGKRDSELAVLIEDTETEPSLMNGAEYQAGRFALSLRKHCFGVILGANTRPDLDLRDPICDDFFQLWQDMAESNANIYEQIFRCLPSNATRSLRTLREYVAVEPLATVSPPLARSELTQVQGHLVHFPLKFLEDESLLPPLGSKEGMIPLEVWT
Sequence of Phospholipase D2 (Homo sapiens) (O14939 whole entry, looked up): as above

| SMILES | remaining activity |
| --- | --- |
| O=C(NCCN1CCN(c2ccccn2)CC1)c1ccc(C(F)(F)F)cc1 | 117% |
| O=C(NCCN1CCC(n2c(=O)[nH]c3ccccc32)CC1)c1cccc2cccnc12 | 74.2% |
| C[C@@H](CN1CCC(n2c(=O)[nH]c3ccccc32)CC1)NC(=O)c1ccc[nH]1 | 39.9% (active) |
| O=c1[nH]c2ccccc2n1C1CCN(CCNC(=S)Nc2ccccn2)CC1 | 72.7% |
| O=C(NCCN1CCC(c2nc3ccccc3[nH]2)CC1)C1CC1c1ccccc1 (stereo not given) | 95.6% |
| CN(CCN1CCC(n2c(=O)[nH]c3ccccc32)CC1)C(=O)c1ccc2ccccc2c1 | 101% |
| C[C@@H](CN1CCC2(C=Cc3ccccc32)CC1)NC(=O)c1cnc2ccccc2c1 | 77.4% |
| Cc1ccc(C(=O)NCCN2CCN(c3ccccn3)CC2)cc1 | 107% |
| O=C(N[C@@H](Cc1ccccc1)CN1CCC(n2c(=O)[nH]c3ccccc32)CC1)c1ccc(F)c(F)c1 | 124% |
| O=C(NCCN1CCC2(CC1)CNc1ccccc12)c1cnc2ccccc2c1 | 90% |
| O=C(c1ccc(Cl)cc1)N1CCC(n2c(=O)[nH]c3cc(Cl)ccc32)CC1 | 60.2% |
| O=C(NCCN1CCN(c2ccncc2)CC1)c1c2ccccc2cc2ccccc12 | 127% |
| CC(C)C(=O)N[C@@H](C)CN1CCC(n2c(=O)[nH]c3ccccc32)CC1 | 106% |
| O=c1[nH]c2ccccc2n1C1CCN(CCNS(=O)(=O)c2cccc(C(F)(F)F)c2)CC1 | 61.1% |
| O=C(NCCN1CCC(n2c(=O)n(C(=O)c3ccc(Cl)cc3)c3ccccc32)CC1)c1ccc(Cl)cc1 | 64.5% |
| C[C@@H](CN1CCC2(C=Cc3ccccc32)CC1)NC(=O)c1ccc2ccccc2c1 | 147% |
| O=C(NCCN1CCC(n2c(=O)[nH]c3ccccc32)CC1)Nc1cccc(C(F)(F)F)c1 | 131% |
| O=C(NCCN1CCC(c2nc3ccccc3[nH]2)CC1)c1ccc2ccccc2c1 | 95.1% |
| C[C@@H](CN1CCC(n2c(=O)[nH]c3ccccc32)CC1)NC(=O)c1cc2ccccc2[nH]1 | 0.434% (active) |
| C[C@@H](CN1CC=C(n2c(=O)[nH]c3ccccc32)CC1)NC(=O)[C@H]1C[C@@H]1c1ccccc1 | 74.4% |
| COc1cccc(N2CCN(CCNC(=O)c3ccc(C(F)(F)F)cc3)CC2)c1 | 98.3% |
| Cc1ccc(C(=O)NCCN2CCN(c3ccncc3)CC2)cc1 | 114% |
| Cc1ccc(C(=O)NCCN2CCC(n3c(=O)[nH]c4cc(Br)ccc43)CC2)cc1 | 21.8% (active) |
| Cc1ccc(C(=O)N[C@@H](C)CN2CCC(n3c(=O)[nH]c4cc(Cl)ccc43)CC2)cc1 | 86% |
| Cc1ccc(C(=O)N[C@@H](C)CN2CCC(n3c(=O)[nH]c4c(F)cccc43)CC2)cc1 | 98.2% |
